{"source": "ChEMBL document CHEMBL3433997", "about": "“St. Jude Leishmania screening dataset” (2016)", "format_in_all_cases": "functional", "key": {"[1]": {"molecular_target": "Solute carrier family 2, facilitated glucose transporter member 1 (Homo sapiens) (UniProt P11166)", "sequence (P11166 whole entry)": "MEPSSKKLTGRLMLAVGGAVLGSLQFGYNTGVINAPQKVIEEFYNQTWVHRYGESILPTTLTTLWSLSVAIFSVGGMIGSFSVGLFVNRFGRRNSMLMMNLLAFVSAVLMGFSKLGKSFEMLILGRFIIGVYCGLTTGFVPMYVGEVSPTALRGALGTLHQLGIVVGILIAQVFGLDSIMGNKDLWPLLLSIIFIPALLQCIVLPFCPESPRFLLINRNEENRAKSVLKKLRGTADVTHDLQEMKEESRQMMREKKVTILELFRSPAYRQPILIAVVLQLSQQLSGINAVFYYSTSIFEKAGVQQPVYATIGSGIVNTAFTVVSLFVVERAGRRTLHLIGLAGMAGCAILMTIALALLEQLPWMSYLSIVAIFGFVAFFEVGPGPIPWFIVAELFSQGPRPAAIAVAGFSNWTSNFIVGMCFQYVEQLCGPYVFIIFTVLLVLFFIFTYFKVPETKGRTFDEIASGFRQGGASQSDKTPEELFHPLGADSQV", "experiment": "ST_JUDE_LEISH: Cytotoxicity at 2uM final concentration against transgenic Leishmania Mexicana promastigotes LmGLUT1 that are glucose transport deficient and complemented with the human glucose transporter GLUT1. Activity is measured by DNA content using SYBR green in vitro"}, "[2]": {"molecular_target": "Hexose transporter 1 (Plasmodium falciparum) (UniProt O97467)", "experiment": "ST_JUDE_LEISH: Cytotoxicity at 2uM final concentration against transgenic Leishmania Mexicana promastigotes LmPfHT that are glucose transport deficient and complemented with the Plasmodium falciparum hexose transporter. Activity is measured by DNA content using SYBR green in vitro"}, "[3]": {"molecular_target": "Glucose transporter (Leishmania mexicana) (UniProt O61059)", "experiment": "ST_JUDE_LEISH: Cytotoxicity at 2uM final concentration against transgenic Leishmania Mexicana promastigotes LmGT2 that are glucose transport deficient and complemented with the L. Mexicana glucose transporter 2. Activity is measured by DNA content using SYBR green in vitro"}}}
{"smiles": "Cc1ccccc1OCC(O)CN1CCC(C2CCN(CC(O)COc3ccccc3C)CC2)CC1", "note": "(stereo not drawn)", "values": [{"measurement": "inhibition", "setting": "[1]", "result": 2.25, "unit": "%"}, {"measurement": "inhibition", "setting": "[2]", "result": 2, "unit": "%"}, {"measurement": "inhibition", "setting": "[3]", "result": 2.28, "unit": "%"}]}
{"smiles": "CC(C)CCN1CCC(Oc2ccc(NC(=O)c3cccs3)cc2Cl)C1", "note": "(stereo not drawn)", "values": [{"measurement": "inhibition", "setting": "[1]", "result": 10.2, "unit": "%"}, {"measurement": "inhibition", "setting": "[2]", "result": 11.8, "unit": "%"}, {"measurement": "inhibition", "setting": "[3]", "result": 9.02, "unit": "%"}]}
{"smiles": "Cc1ccc(-c2ccn(Cc3ccc(OCc4ccccc4)cc3)n2)cn1.Cc1ccc(-c2ccnn2Cc2ccc(OCc3ccccc3)cc2)cn1", "values": [{"measurement": "inhibition", "setting": "[1]", "result": 0.13, "unit": "%"}, {"measurement": "inhibition", "setting": "[2]", "result": 0.76, "unit": "%"}, {"measurement": "inhibition", "setting": "[3]", "result": 0.25, "unit": "%"}]}
{"smiles": "CC(C)(C)c1ccc(CNC(=O)c2cc(CNC3CCC(N)CC3)ccc2O)cc1", "note": "(stereo not drawn)", "values": [{"measurement": "inhibition", "setting": "[1]", "result": 0.08, "unit": "%"}, {"measurement": "inhibition", "setting": "[2]", "result": -1.35, "unit": "%"}, {"measurement": "inhibition", "setting": "[3]", "result": 0.99, "unit": "%"}]}
{"smiles": "Cc1cnc(C[S+]([O-])c2nc3cc(C(F)(F)F)ccc3[nH]2)cc1OCc1ccccc1", "note": "(stereo not drawn)", "values": [{"measurement": "inhibition", "setting": "[1]", "result": 3.56, "unit": "%"}, {"measurement": "inhibition", "setting": "[2]", "result": 4.95, "unit": "%"}, {"measurement": "inhibition", "setting": "[3]", "result": 2.76, "unit": "%"}]}
{"smiles": "COc1ccc2nccc([C@@H](O)CN3CCC(NCCOc4cc(F)cc(F)c4)CC3)c2c1", "values": [{"measurement": "inhibition", "setting": "[1]", "result": 9.84, "unit": "%"}, {"measurement": "inhibition", "setting": "[2]", "result": 19.3, "unit": "%"}, {"measurement": "inhibition", "setting": "[3]", "result": 4.32, "unit": "%"}]}
{"smiles": "O=C(Nc1ccc(OC2CCN(Cc3ccccc3)C2)c(Cl)c1)c1ccco1", "note": "(stereo not drawn)", "values": [{"measurement": "inhibition", "setting": "[1]", "result": 5.7, "unit": "%"}, {"measurement": "inhibition", "setting": "[2]", "result": 6.46, "unit": "%"}, {"measurement": "inhibition", "setting": "[3]", "result": 4.97, "unit": "%"}]}
{"smiles": "COc1cccc(NC(=O)Cn2c(C)c(C(=O)C(F)(F)F)c3ccccc32)c1", "values": [{"measurement": "inhibition", "setting": "[1]", "result": 2.88, "unit": "%"}, {"measurement": "inhibition", "setting": "[2]", "result": 1.7, "unit": "%"}, {"measurement": "inhibition", "setting": "[3]", "result": 2.26, "unit": "%"}]}
{"smiles": "Cc1nc(-c2ccc(C(F)(F)F)cn2)sc1C(=O)N1CCc2cc3nccc(N4CCN5CCC[C@H]5C4)c3cc21", "values": [{"measurement": "inhibition", "setting": "[1]", "result": 7.49, "unit": "%"}, {"measurement": "inhibition", "setting": "[2]", "result": 5.35, "unit": "%"}, {"measurement": "inhibition", "setting": "[3]", "result": 0.8, "unit": "%"}]}
{"smiles": "N#Cc1ccc(C(=O)Nc2ccc(-c3cccc(CN4CCCC4)c3)cc2)cc1", "values": [{"measurement": "inhibition", "setting": "[1]", "result": 4.22, "unit": "%"}, {"measurement": "inhibition", "setting": "[2]", "result": 1.49, "unit": "%"}, {"measurement": "inhibition", "setting": "[3]", "result": -0.82, "unit": "%"}]}
{"smiles": "COc1ccc(C(=O)NC(c2ccc(Cl)cc2Cl)c2cc(Cl)c3cccnc3c2O)cc1", "note": "(stereo not drawn)", "values": [{"measurement": "inhibition", "setting": "[1]", "result": 0.87, "unit": "%"}, {"measurement": "inhibition", "setting": "[2]", "result": 3.16, "unit": "%"}, {"measurement": "inhibition", "setting": "[3]", "result": -1.58, "unit": "%"}]}
{"smiles": "CCN1CCN(c2cc(C)c3cc(NC(=O)c4cccc([N+](=O)[O-])c4)ccc3n2)CC1", "values": [{"measurement": "inhibition", "setting": "[1]", "result": -0.98, "unit": "%"}, {"measurement": "inhibition", "setting": "[2]", "result": 0.44, "unit": "%"}, {"measurement": "inhibition", "setting": "[3]", "result": -1.42, "unit": "%"}]}
{"smiles": "NC1=NC2(CCCCC2)N(OCCCCCCN2C(=O)c3ccccc3C2=O)C(N)=N1", "values": [{"measurement": "inhibition", "setting": "[1]", "result": 12.9, "unit": "%"}, {"measurement": "inhibition", "setting": "[2]", "result": 7.88, "unit": "%"}, {"measurement": "inhibition", "setting": "[3]", "result": 11.2, "unit": "%"}]}
{"smiles": "COc1ccc(-c2cccc(NC(=O)c3cccc(C#N)c3)c2)cc1CN(C)CCN(C)C", "values": [{"measurement": "inhibition", "setting": "[1]", "result": 1.23, "unit": "%"}, {"measurement": "inhibition", "setting": "[2]", "result": 1.39, "unit": "%"}, {"measurement": "inhibition", "setting": "[3]", "result": 0.48, "unit": "%"}]}
{"smiles": "COc1ccc(CN2CCCN(Cc3ccc(C(=O)Nc4ccc(Cl)cc4)cc3)CC2)cc1", "values": [{"measurement": "inhibition", "setting": "[1]", "result": 4.35, "unit": "%"}, {"measurement": "inhibition", "setting": "[2]", "result": 5.51, "unit": "%"}, {"measurement": "inhibition", "setting": "[3]", "result": 6.65, "unit": "%"}]}
{"smiles": "Cc1ccccc1Cc1cccc(/N=C(\\N)Nc2ccc(Cl)cc2)n1", "values": [{"measurement": "inhibition", "setting": "[1]", "result": 5.38, "unit": "%"}, {"measurement": "inhibition", "setting": "[2]", "result": 5.38, "unit": "%"}, {"measurement": "inhibition", "setting": "[3]", "result": 2.51, "unit": "%"}]}
